Measurements published in PubChem BioAssay AID686970 (National Center for Advancing Translational Sciences (NCATS), 2013).
Among all 360,000 compounds or so, about 6,000 (1.7%) were called active. Another 8% or so got no clear call; they are omitted. Many of the other results were omitted from the sample, so actives are more common in it than they were. Unmarked numbers belong to inactive results. Calls follow the shape of the dose curve; as a rule, active = well fitted cell-killing curve with a large enough effect; inconclusive = small, poorly fitted or top-dose-only effect, or effect the other way; inactive = flat fitted curve, though single readings scatter.

assay: qHTS for induction of synthetic lethality in tumor cells producing 2HG: qHTS for the HT-1080-NT fibrosarcoma cell line; conditions: HT-1080-NT fibrosarcoma viability, CellTiter-Glo ATP luminescence, 48 h; series mostly up to 46.1 µM; activity, negative = less viability: at the top concentration; also: nearly all actives have a fitted effect of over 55% in size
Source text: Unbiased genomic sequencing for 22 glioma genomes found recurrent mutation of IDH1 on chromosome 2q33, a gene encoding the cytosolic isoform of IDH1 associated with the tricarboxylic acid cycle (TCA) that catalyzes the oxidative decarboxylation of isocitrate, yielding alpha-ketoglutarate and CO2 via NADP+ to NADPH conversion. Subsequent studies confirmed the recurrent IDH mutations in up to 70% of secondary gliomas and in 10% of AML cases. In addition, the somatic mutation of cancer-associated IDH1 is a point mutation resulting in various amino-acid substituents at Arginine132 (IDH1 R132), a key residue found in the enzyme's active site that when mutated, results in the loss-of-function in metabolizing isocitrate but confers a gain-of-function to produce the oncometabolite 2-hydroxyglutarate (2HG). This in effect defines IDH1 as an oncogene and provides an extraordinary opportunity to discover chemical probes against mutant IDH1 that may translate into much needed new therapies for glioma and AML patients.
This assay aims to perform a synthetic lethal screen for chemical probes specific for 2HG-producing tumor cells using matched paired cell lines (1) HT-1080-NT fibrosarcoma cell line that overproduces 2HG and (2) HT-1080-IDH1KD cell line which has IDH1 expression knocked-down. Desirable compounds are toxic to the NT fibrosarcoma cells but not to the IDH1KD cell line. The data in this AID corresponds to the results of the qHTS against the HT-1080-NT fibrosarcoma cell line.
[1] Dang L, Jin S, Su SM. IDH mutations in glioma and acute myeloid leukemia. Trends of Mol Med. 2010; 16(9): 387-97.
[2] Dang L et al. Cancer-associated IDH1 mutations produce 2-hydroxyglutarate. Nature. 2010; 465(7300):966.
NIH Molecular Libraries Probe Production Centers Network [MLPCN]
NIH Chemical Genomics Center [NCGC]
Assay Submitter (PI): Lenny Dang Ph.D., Agios Pharmaceuticals
Suspensions of trypsinized HT-1080-NT cells were dispensed into white, tissue culture-treated, solid 1536-well plates at 5uL/well (750 cells/well final concentration) in RPMI medium supplemented with 5% FBS. Plates were incubated at 37 degrees C for 2 hours, after which 23 nL of compounds or DMSO were delivered to each well using a pin tool. Plates were then incubated at 37 degrees C for an additional 48 hours. CellTiter-Glo viability reagent (Promega) was dispensed into wells (2.5uL/well) and incubated at room temperature for 10 minutes. The plates were measured on a PerkinElmer ViewLux plate reader for luminescent signal (clear filter, 1 sec exp). DMSO-treated control wells and media-only (no cells) control wells were used to normalize %Activity of identified toxic compounds; DMSO-treated wells corresponded to 0%Activity (100% viability), while media-only controls were used to normalize 100%Activity (0% viability).
Concentration-response curves were fitted to the signals arising from the resulting luminescence. The concentration-effect curves were then classified based on curve quality (r2), response magnitude and degree of measured activity, and compounds were subsequently categorized based on their curve class.
Potency is read from the fitted curve at half-maximal effect.

For `O=C(NN=Cc1ccccc1O)NN=Cc1ccccc1O`, the Potency was 8.2 µM (active).
For `Cc1cccc(NS(=O)(=O)c2ccc(-c3cnc(C4CC4)o3)cc2)c1`, the Potency was 5.17 µM (active).
For `CCN(CC)CCn1c2ccc(Cl)cc2c2nc(C)sc21`, the Potency was 28.2 µM (active).
For `Cc1nc(/N=C(\N)NC(=O)NC2CCCCC2)nc2ccccc12`, the Potency was 23.1 µM (active).
For `CCCCOCCCNC(=O)C[C@@H]1C[C@@]2(C(=O)OCC)CCCC=C2N(CCC2=CCCCC2)C1=O`, the Potency was 16.4 µM (active).
With `O=C(Cn1c(NCCO)nc2ccccc21)c1ccc(Cl)cc1Cl` the Potency was 20.6 µM (active).
For `Cc1cc(C)c2c(c1)cc(C)c1nnc(SCC(=O)Nc3cc(C)on3)n12`, the Potency was 6.31 µM (active).
With `NC(Cc1ccc(F)cc1)c1csc(Nc2nncc3ccccc23)n1` (configuration not stated) the Potency was 23.1 µM (active).
For `COC(=O)Cn1cc(/C=C/[N+](=O)[O-])c2ccccc21`, the Potency was 18.4 µM (active).
In the case of `Cc1ccc2nc(/C(C#N)=C\c3ccc(OC(=O)c4cccs4)cc3)[nH]c2c1`, the Potency is reported as 7.94 µM (active).
In the case of `C/C(=N\NC(=O)c1ccoc1C)c1ccccc1O`, the Potency is reported as 3.26 µM (active).

Point of comparison: `Cc1occc1C(=O)NNC(=S)NCC(C)C`, “activity, negative = less viability” value 1.03%. Against it:
- CCCNC(=O)C1(C)CCCN(Cc2cccc(C(F)(F)F)c2)C1 (configuration not stated) — higher, 6.04%
- COc1ccc(CNS(=O)(=O)c2ccc(-c3cnc(C4CC4)o3)cc2)cc1 — lower, -19.8%
- Cc1cccc(NS(=O)(=O)c2ccc(C)c(C(N)=O)c2)c1 — higher, 4.32%
- O=C(CCCN1C(=O)C(c2ccccc2)Oc2cccnc21)Nc1ccccc1Br (configuration not stated) — lower, -2.47%
- COc1ccc(C(CNC(=O)c2ccc(OCc3cscn3)cc2)N2CCCC2)cc1 (configuration not stated) — lower, -5.47%
- CN1CCN(c2ccc3c(c2)OC[C@H](Cc2ccccc2)NS3(=O)=O)CC1 — higher, 9.78%
- CCN(CC)CCNc1ccc(Cl)cc1[N+](=O)[O-] — lower, -3.02%
- COC(=O)Cn1c2ccc(C)cc2c2nc(C)sc21 — higher, 11%
- O=C(NCc1ccccc1)C1c2ccccc2OCC(=O)N1C1CC1 (configuration not stated) — higher, 20.8%
- Cc1sc2ccccc2c1CNC[C@H]1O[C@@H](n2ccc(=O)[nH]c2=O)[C@H](O)[C@@H]1O — higher, 21.8%
- COc1ccc2nc(/N=C(\N)NC(=O)Nc3ccccc3)nc(C)c2c1 — lower, -18.5%
- CC(C)c1cc(C(=O)NC2CCCCCC2)c2ccccc2n1 — lower, -7.58%
- Cc1cccc(N(CC(=O)N2CCCC2)S(C)(=O)=O)c1C — higher, 9.09%
- CC(=O)c1ccccc1NC(=O)COC(=O)C1COc2ccccc2O1 (configuration not stated) — higher, 1.1%
- CCOC(=O)[C@]12CCC=C1N(CCC1=CCCCC1)C(=O)[C@H](CC(=O)NCc1ccc(C)o1)C2 — higher, 9.86%
- CCOC(=O)[C@]12CCCC=C1N(CCC1=CCCCC1)C(=O)[C@H](CC(=O)NCCCOC)C2 — lower, -1.32%
- COC(=O)[C@]12CCCCC=C1N(Cc1ccc3c(c1)OCO3)C(=O)[C@H](CC(=O)N1CCOCC1)C2 — higher, 8.8%
- O=S(=O)(O)c1nc2ccccc2n1Cc1ccc(Cl)cc1Cl — lower, -0.293%
- O=C(Cn1c(-c2cscn2)nc2ccccc21)Nc1ccc(Cl)cc1 — lower, -23.1%
- COc1ccc(C(C)C)cc1-c1ccc2nncn2c1 — higher, 2.86%
- CC(C)C[C@@H]1Cc2[nH][nH]c(=O)c2[C@H](CCc2ccccc2)O1 — lower, -14.8%
- Cc1cc(NC(=O)CSc2nnc(-c3ccco3)n2N)no1 — higher, 2.26%
- Cc1cc(NC(=O)CSc2nnnn2-c2ccc(F)cc2)no1 — lower, -1.26%
- CCOC1=C2[C@H]([C@H]3C(=O)N(c4ccccc4)C(=O)[C@H]3C1)[C@@H](c1ccccc1)N(S(=O)(=O)c1ccc(C)cc1)[C@H]2c1ccccc1 — higher, 24.4%
- Cc1cccc(C)c1NC(=O)C(c1ccc(C(F)(F)F)cc1)n1c(=O)c(-c2ccco2)nc2ccccc21 (configuration not stated) — lower, -22.7%
- CC(=O)c1ccc(Nc2nc(C(N)c3ccccc3Cl)cs2)cc1 (configuration not stated) — lower, -21.8%
- COCC(C)NC(=O)COc1nncc2ccccc12 (configuration not stated) — lower, -1.79%
- Cc1cc(Br)ccc1NC(=O)CCCOc1cc(=O)n(C)c2ccccc12 — lower, -24.6%
- COC(=O)[C@]12CCCCC=C1N(Cc1ccc(Cl)cc1Cl)C(=O)[C@H](CC(=O)NCc1cccc3ccccc13)C2 — lower, -25.6%
- Cc1cc2c3ccccc3[nH]c(=O)n2n1 — higher, 15.6%
- COc1ccc(CN2C(=O)C(CC(=O)NCc3cccc4ccccc34)CC(C(=O)N3CCOCC3)=C2C)cc1 (configuration not stated) — lower, -1.78%
- NC(=O)Cn1cc(/C=N\NS(=O)(=O)c2ccccc2)c2ccccc21 — lower, 0.259%
- COCCCNC(=O)Cn1cc(/C=C(\C#N)C(=O)N2CCN(c3ccccc3)CC2)c2ccccc21 — lower, 0.984%
- CC1Cc2[nH][nH]c(=O)c2C(C2CCCC2)O1 (configuration not stated) — higher, 3.75%
- CC1(Oc2ccccc2-c2ccno2)CCN(Cc2ccc(-c3ccccc3)o2)C1 (configuration not stated) — lower, -24.5%
- CC(C)N1C(=O)c2ccccc2NC(=O)C1C(=O)NCc1cccs1 (configuration not stated) — higher, 5.09%
- COc1ccc(CCNC(=O)/C(C#N)=C2\N=C(NC(=O)c3cccs3)c3ccccc32)cc1 — higher, 2.15%
- Cc1ccnc(NC(=O)c2ccoc2C)c1 — lower, -27.2%
- CC(C)Nc1ncnc2c1ncn2[C@H]1CN(Cc2ccncc2)C[C@@H](CO)O1 — higher, 13.7%
- CCCCC(=O)N(C)c1c(CC)nc2c(OCc3ccc(S(C)(=O)=O)cc3)cccn12 — lower, -15%
